TCR act: Activators of T cell receptors: qHTS campaign. Potency, µM (top dose mostly 9.22 µM), actives largely listed as activators. primary human leukocytes, anti-CD3, IL-2 HTRF, 48 h. 330,000 tested, under 10 active
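Human primary leukocytes + a-CD3 beads + cpd, 48 hr; IL-2 in supernatant by HTRF (ex 320nm / em 665nm). No co-stimulatory signal supplied.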
Chronic BCR inh: qHTS Assay to Find Inhibitors of Chronic Active B-Cell Receptor Signaling. ABC-DLBCL IkBa-CBG/CBR reporter, luminescence ratio, 4 h. Potency, µM (titrated, usually from 46.1 µM), actives largely listed as inhibitors. actives 0.05% (n = 340,000). AID 493014, 2011; active = well fitted inhibition curve with a large enough effect in the signal ratio, with a control signal flat, not every such curve was filed as active; inconclusive = small, poorly fitted or top-dose-only effect, or effect the other way, or a change in a side signal; the % refers to the signal ratio
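Doxycycline induced both beetle luciferases in TMD8 lymphoma cells; IKK-driven degradation limits the IkappaBalpha-fused green signal, while red luminescence normalises for cell number and nonspecific effects. Compounds tested up to 46 uM, 4 hrs.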
IL2 activator: qHTS of IL-2 Activators; IL-2 activation reporter assay, cell-based qHTS; stimulated with anti-CD3/CD4/CD28 beads; in transgenic mouse T cells; activation, % (series mostly up to about 46 µM); actives 0.065% (n = 360,000); in the data active = activation above about 50%; inconclusive = mostly about 30% to 49%
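EGFP and DsRed fluorescence is measured by plate cytometry in unstimulated transgenic mouse T cells exposed to compound for 60 minutes, then stimulated 18 hours at 37 degrees C with anti-CD3/anti-CD4 beads plus anti-CD28.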
BRCA1 expr up: qHTS Assay to Identify Small Molecule Activators of BRCA1 Expression; MCF7-BRCA1-FFLuc reporter, luminescence, 48 h; response scale: scaled: vehicle 0%, 10 µM genistein 100%; Potency, µM (highest dose often 46.1 µM), hits mostly activators; actives 1.1% (n = 380,000); AID 624202, 2012; note: nearly all actives have a fitted effect of over 80% in size
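Luminescence from a BRCA1-driven firefly luciferase in MCF7 cells was the read-out, taken 15 min after substrate addition following 48 h compound exposure at 37 °C. Data were normalized to a 10 microM genistein control and DMSO vehicle.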
PTHR1 agonist: qHTS for PTHR1 Agonists: Primary Screen; HEK293 GP2 PTHR1 cells, GloSensor cAMP luminescence, 1 h; Potency, µM (doses to about 115 µM), usual class: activators; actives 0.075% (n = 410,000); AID 743266, 2014; note: nearly all actives have a fitted effect of over 55% in size
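HEK-293-derived GP2 cells expressing PTHR1 and a GloSensor cAMP reporter, 3,000/well, plated overnight, given luciferin plus IBMX (each 0.5 mM as added) for 1 h at 37 °C, then compound for 1 h at 37 °C. Luminescence was read after 15 min at room temperature.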
Mito fusion act: qHTS Assay for Small Molecule Inhibitors of Mitochondrial Division or Activators of Mitochondrial Fusion; actives 0.23% (n = 320,000); S. cerevisiae fusion-defective mutant growth rescue, CellTiterGlo 48 h; Potency, µM (top dose mostly 46.1 µM), usual class: activators; AID 485298, 2010; note: nearly all actives have a fitted effect of over 45% in size
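S. cerevisiae fusion-defective temperature-sensitive mutants (e.g. fzo1-1, mgm1-5) grown 48 h at 37C in YPEG (ethanol/glycerol non-fermentable) medium with 23 nl compound per well; growth rescue read as CellTiterGlo luminescence.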
Hits are given with their value; n = inactive; u = inconclusive; x = no result given. The list is not random: actives were taken first. Their share in the collection is about 1.3%. Unless noted, calls come from the whole dose curve; as a rule, active = well fitted curve in the direction sought with a large enough effect; inconclusive = small, poorly fitted or top-dose-only effect, or another doubt; inactive = no such curve, though single readings can be large; an effect the other way counts as inactive or inconclusive.

SMILES | TCR act | Chronic BCR inh | IL2 activator | BRCA1 expr up | PTHR1 agonist | Mito fusion act
COc1cccc(OCc2cc(C(=O)NCc3ccccn3)no2)c1 | n | n | n | 13µM | n | n
Clc1ccc(-c2noc(CN3CCN(c4ccccc4)CC3)n2)cc1 | n | n | n | n | n | n
CCOC(=O)N/N=C\c1ccccc1OC/C=C/c1ccccc1 | n | n | n | 3.98µM | n | n
CC(C)N(Cc1ccccc1)C(=O)c1nc(-c2ccc(Cl)cc2)n2c1CCCCC2 | x | x | x | x | n | x
O=S(=O)(c1cccs1)N1CCCc2cccc(O)c21 | n | n | n | 13µM | n | n
COc1ccc(CNS(=O)(=O)c2cc3c(cc2C)n(C)c(=O)c(=O)n3C)cc1 | x | x | x | x | n | x
CC1(C)CC2CC(C)(CN2S(=O)(=O)c2ccccc2[N+](=O)[O-])C1 (stereo not drawn) | n | n | n | n | n | x
Cc1ccc(C)c(OCc2nc(-c3cccnc3)no2)c1 | x | u | n | n | n | n
c1ccc(-c2ccc(OCCCn3cncn3)cc2)cc1 | n | u | n | 11.2µM | n | n
CCN(c1ccccc1)S(=O)(=O)c1cccc(C(=O)Nc2ccc(C)cn2)c1 | n | u | n | n | n | n
COc1ccc2cc3cc(C(=O)N4CC(C)CC(C)C4)oc3nc2c1 (stereo not drawn) | n | n | n | 10µM | n | n
CC(Sc1nnc(-c2ccncc2)n1C)C(=O)NCC1CCCO1 (stereo not drawn) | n | n | n | n | u | n
O=C(COc1nc2ccccc2nc1N1CCOCC1)N1CCc2ccccc21 | n | n | 94 | n | n | n
C/C(=N/NC(=O)c1ccco1)c1ccc(NC(=O)c2ccc(F)cc2)cc1 | n | u | n | 7.08µM | n | x
Cc1cc(NC(=O)c2cc(C3CC3)on2)no1 | n | n | n | 6.3µM | n | n
CCN(Cc1ccccc1)C(=O)c1oc2ccc(S(=O)(=O)N3CCOCC3)cc2c1C | n | n | n | n | n | 10µM
c1ccc(SCc2nc(-c3ccccn3)no2)cc1 | n | u | n | 7.1µM | n | n
Nn1c(SCc2c(F)cccc2F)nnc1-c1ccccn1 | n | n | n | 5.6µM | n | n
O=C(OCC(=O)N1CCCC1)c1ccccc1O | n | n | n | 20µM | n | n
O=C(Nc1nc(-c2ccncc2)cs1)C1c2ccccc2Oc2ccccc21 | n | u | n | n | n | 11µM
CN(C)/N=C/c1ccc(OS(=O)(=O)c2ccccc2)cc1 | n | u | n | 10µM | n | n
Cc1ccc(-c2nc(-c3cccnc3)no2)c(C)c1 | n | u | n | 6.31µM | n | n
Cc1ccc(S(=O)(=O)c2nc(-c3cccs3)oc2N2CCC(C(N)=O)CC2)cc1 | n | n | n | n | n | x
c1ccc(-c2noc(CC3CCCCC3)n2)nc1 | n | u | n | 7.1µM | n | n
CNC(=O)c1cc2c(s1)CCCCCC2 | n | n | n | n | n | n
SMILES | TCR act | Chronic BCR inh | IL2 activator | BRCA1 expr up | PTHR1 agonist | Mito fusion act
O=C(O)c1ccccc1C(=O)Nc1ccc(-n2ccc(C(F)(F)F)n2)cc1 | n | n | n | n | n | n
CCSc1nn2c(=O)c3ccccc3nc2s1 | n | n | n | 2.5µM | n | n
Cc1ccc(CNc2ccc3c(c2)ncn3C(C)C)cc1 | n | u | n | 5.01µM | n | n
CCc1ccc(NC(=S)N2CCN(C)CC2)cc1 | n | n | n | 11.2µM | n | n
CC(=O)c1cc(NC(=O)c2cccc(C(F)(F)F)c2)c(=O)oc1C | n | u | n | n | n | n
COC(=O)c1cccc(NC(=O)CCc2cc(OC)c(OC)c(OC)c2)c1 | n | n | n | n | n | n
CC(/C=C/c1ccc(O)cc1)=N/O | n | u | n | 12.6µM | n | n
Cc1ccn2c(Cc3ccccc3)c(-c3ccccc3)nc2c1 | x | x | n | 13µM | n | x

Source: PubChem (National Center for Advancing Translational Sciences (NCATS))
